Most compounds without a hit are left out; they make up all but 3.4% or so of the library.
GPR151 ag: human GPR151 activation; PathHunter beta-arrestin GPR151 cells, luminescence; activation, % at 11.2 µM; 1% of 650,000 active; AID 1508602; in the data active = activation above about 4.9%
Target sequence (Q8TDV0 whole entry, looked up): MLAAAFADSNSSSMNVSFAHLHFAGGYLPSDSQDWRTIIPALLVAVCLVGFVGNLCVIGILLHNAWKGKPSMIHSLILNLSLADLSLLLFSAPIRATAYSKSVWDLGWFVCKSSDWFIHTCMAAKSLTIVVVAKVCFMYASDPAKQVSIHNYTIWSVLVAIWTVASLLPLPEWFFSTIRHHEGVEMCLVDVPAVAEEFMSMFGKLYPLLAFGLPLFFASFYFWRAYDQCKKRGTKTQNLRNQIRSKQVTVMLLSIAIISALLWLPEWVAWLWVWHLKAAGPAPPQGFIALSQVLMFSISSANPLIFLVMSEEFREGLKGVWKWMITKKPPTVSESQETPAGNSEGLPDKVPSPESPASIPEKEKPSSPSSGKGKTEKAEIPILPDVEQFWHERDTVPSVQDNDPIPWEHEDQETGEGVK
TEAD-YAP inh: TEAD-YAP interaction inhibition; inhibition, % at 9.12 µM; HEK-TIYL cells, TEAD-Gal4/YAP UAS-luciferase luminescence; 1.4% of 640,000 active; in the data active = inhibition above about 32%
FBW7 activator: human FBW7 E3 ligase activation, primary screen | Q969H0 | AlphaScreen FBW7–phospho-cyclin E peptide binding, activator screen | normalized activity (activation), % at 26.1 µM | 0.13% of 650,000 active; in the data active = normalized activity above about 1.9%;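 note: purified mutant Fbw7 with reduced substrate affinity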
MITF primary: inhibitors of human MITF | O75030 | AlphaScreen MITF homodimerization, bead proximity signal | inhibition, % at 2.6 µM | 0.91% of 650,000 active | AID 1259374; in the data active = inhibition above about 50%
Hits are given with their value; – = inactive.

SMILES	GPR151 ag	TEAD-YAP inh	FBW7 activator	MITF primary
COc1cc(C(=O)N/N=C2/CCCc3ccccc32)cc(OC)c1OC	–	59.8	–	–
CCCNc1cc(-c2cccs2)ncn1	–	–	–	–
Cc1ccc(-c2csc(NC(=O)c3c(-c4ccccc4Cl)noc3C)n2)c(C)c1	–	–	–	–
O=C(Nc1ccc(Cl)cc1)c1cc([N+](=O)[O-])ccc1O	–	72	–	–
OCCN1CCN(C(c2cccs2)c2ccc3cccnc3c2O)CC1 (stereo not drawn)	–	87	–	–
COc1ccc(Cc2cnc(NC(=O)c3ccc(C)cc3)s2)cc1	–	49.9	–	–
CN(C)C(=O)C(=O)Nc1ccc(Cl)c(C(=O)N2CCC(Oc3ccc(F)cc3)CC2)c1	–	47	–	–
COc1ccc(-n2ncc3c(Nc4cc(C)ccc4C)ncnc32)cc1	–	40.0	–	–
CNC(=O)c1ccccc1Nc1cc(Nc2ccc(C(=O)N(C)C)cc2OC)ncc1C(F)(F)F	–	57.1	–	–
CSc1nc2sccn2c(=O)c1C(=O)NCC(F)(F)F	–	–	–	–
CN(c1ccc(Br)cc1)S(=O)(=O)c1ccc2c(c1)oc(=O)n2C	–	34	–	–
CNC(=S)N/N=C\c1ccc([N+](=O)[O-])cc1	–	34	–	–
O=C(O)/C=C/C(=O)Nc1ccccc1C(=O)O	–	–	–	–
Cc1cccc(-c2c(C#N)cnc3cc(C)nn23)c1	–	33	–	–
CC(C)(C)c1ccc(C(=O)NCCOc2ccccc2Cl)cc1	–	66	–	–
COC(=O)c1sc(SC)nc1Nc1ccnc(Nc2cc(OC)ccc2OC)c1	–	48	–	–
CC(=O)NC(c1ccc(C)cc1)c1ccc2cccnc2c1O (stereo not drawn)	–	85	–	51
COc1cccc(-c2nnc(NC(=O)c3ccccc3OC)o2)c1	–	–	–	–
CC(=O)N(Cc1cc2cc(C)c(C)cc2n2nnnc12)C1CCCCC1	–	–	–	–
Oc1ccc(C2=Nn3c(nnc3-c3ccccc3O)SC2)cc1O	–	41	–	–
CCOC(=O)C1=C(CN2CCCc3ccccc32)NC(=O)NC1c1ccccc1 (stereo not drawn)	–	–	–	–
CSc1ccc(/C=C2/C(=O)N(c3cc(C)cc(C)c3)C(c3cccc([N+](=O)[O-])c3)S2(=O)=O)cc1 (stereo not drawn)	–	–	–	–
CCc1ccccc1N(C(C)=O)C1C=CS(=O)(=O)C1 (stereo not drawn)	–	–	–	–
COCCCNC(=O)COc1ccc(Cl)c(C)c1	–	–	–	–
O=C(c1cnc(N2CCN(c3ncccn3)CC2)c2ccccc12)N1CCN(Cc2ccc3c(c2)OCO3)CC1	–	61	–	–
SMILES	GPR151 ag	TEAD-YAP inh	FBW7 activator	MITF primary
CC(C)C1Nc2c(C(=O)O)cccc2C2C=CCC21 (stereo not drawn)	–	–	–	–
O=c1cc(O)cc(/C=C/c2ccc(O)c(O)c2)o1	–	–	–	86
Cc1ccccc1C(=O)N(CC(=O)Nc1sc(C)c(C)c1C(N)=O)C1CCCCC1	–	–	–	–
CCOc1ccc(CN2CCC(C(=O)NCC3CCCO3)CC2)cc1 (stereo not drawn)	–	–	–	–
Cc1ccc(NC(=S)NCc2ccco2)cc1	–	–	–	–
COCC(=O)NC(c1ccccc1)c1cc(Cl)c2cccnc2c1O (stereo not drawn)	–	–	–	–
COc1ccc(OC)c(N(CC(=O)Nc2ccccc2F)S(C)(=O)=O)c1	–	–	–	–
COc1ccccc1NC(=O)COc1cccc(C=O)c1	–	–	–	–
O=C1NC(=Nc2ccccc2Cl)S/C1=C/c1ccccc1F	–	–	–	–
Cc1ccc(-c2cnc3ccc(N[C@H](CO)C(C)C)nn23)cc1	–	–	–	–
Fc1cnc(Nc2ccc(CN3CCCCC3)cc2)nc1-c1cc(N2CCOCC2)cc(C(F)(F)F)c1	–	42	–	–
CC1=CC2=NC(=O)/C(=C\c3ccc([N+](=O)[O-])o3)C(=N)N2O1	–	–	–	65.4
COc1ccccc1NS(=O)(=O)c1cc([N+](=O)[O-])ccc1NN=C1CCCCC1	–	–	–	–
c1ccc(Nc2ncnc3nc(-c4ccc(N5CCOCC5)nc4)[nH]c23)cc1	–	53.6	–	–
O=C(Nc1ccc(-c2cn3ccsc3n2)cc1)c1cccnc1Cl	–	46.0	–	–
O=C(Nc1ccc2c(c1)OCO2)N1CCN(C2CCCCC2)CC1	–	–	–	–
O=C1NC(c2cc3c(cc2Cl)OCO3)Nc2ccccc21 (stereo not drawn)	–	51	–	–
O=C(c1ccc(Oc2ccccc2)cc1)c1coc2ccc(O)cc12	–	55	–	–
O=C(NNC(=O)c1cc2cc(Br)ccc2oc1=O)c1ccc(O)cc1O	–	34	–	–
COc1cc(/C=N/NC(=O)CN2CC(c3ccccc3)CC2=O)cc2sc(=O)oc12 (stereo not drawn)	–	–	–	–
O=C(NC(=S)Nc1nc2ccccc2s1)c1ccccc1Cl	–	70	–	–
CCOc1ccccc1C(=O)N/N=C/c1cc([N+](=O)[O-])cc(OC)c1O	–	–	–	–
COc1ccc(C(=O)Nn2c(SCC(=O)NC3CCCCC3)nc3ccccc3c2=O)cc1	–	81	–	–
CCOC(=O)c1c(C)[nH]c(C(=O)CSc2nccn2C)c1C	–	86.8	–	–
O=S(=O)(NCCCn1ccnc1)c1cc(Cl)ccc1Cl	–	–	–	–
SMILES	GPR151 ag	TEAD-YAP inh	FBW7 activator	MITF primary
Cc1ccc(Sc2cc(C(=O)NCc3ccccc3Cl)c3ccccc3n2)cc1	–	–	–	–
CCc1ccccc1-n1c(C)c(C)n2c3c(=O)n(CC(N)=O)c(=O)n(C)c3nc12	–	–	–	–
COc1cc(-c2nc3cnccn3c2NC2CCCCC2)cc(OC)c1OC	–	38	–	–
CC(=O)Nc1ccc(C2NN=C(c3ccccc3)S2)cc1 (stereo not drawn)	–	–	–	–
CC(NC(=O)c1cccnc1)C(=O)N1CCCCC1 (stereo not drawn)	–	–	–	–
COc1ccc(CCNc2nc(Nc3cccnc3)nc3nc[nH]c23)cc1	–	41	–	–
COc1ccc(N2C(=O)CC(SCCN)C2=O)cc1 (stereo not drawn)	–	–	2.5	–
COc1ccc(C2C(C(=O)Nc3ccc(F)cc3)c3cc(OC)c(OC)cc3C(=O)N2C)cc1OC (stereo not drawn)	–	–	–	–
COc1cc(Nc2nc3c(NCCO)ncnc3n2C(C)C)cc(OC)c1OC	–	–	–	–
CSC1=C(C#N)C(c2ccccc2C)C2=C(CCCC2=O)N1 (stereo not drawn)	–	39.1	–	–
Cc1cc(C(=O)NC(CC(C)C)C(=O)O)cc(C)c1[N+](=O)[O-] (stereo not drawn)	–	–	–	–
COc1cccc(C2=NN3C(C2)c2cccc(OC)c2OC3c2cccc(Cl)c2)c1 (stereo not drawn)	–	–	–	–
COc1cccc(NC(=O)c2ccc(CNc3c(NC4CCCCC4)c(=O)c3=O)cc2)c1	–	–	–	–
CCN1CCN(Cc2cc(Cl)c3cccnc3c2O)CC1	–	46.7	–	–
O=C(COC(=O)c1cc(O)c(O)c(O)c1)Nc1ccc(F)cc1	–	–	–	67.9
N#CC1=C2SCC(O)(c3ccc(F)cc3)N2C(=O)CC1c1cccc(F)c1 (stereo not drawn)	–	54	–	–
